# Test results: PubChem BioAssay AID504371 (National Center for Advancing Translational Sciences (NCATS), 2011)
# Results filed as inconclusive are left out. Where a call stands in place of a potency, no number is given. Calls of active or inactive are those of the source. Calls come from the whole dose curve; as a rule, active = well fitted curve in the direction sought with a large enough effect; inconclusive = small, poorly fitted or top-dose-only effect, or another doubt; inactive = no such curve, though single readings can be large or run the other way.
# Assay: qHTS Assay for Compounds Blocking the Interaction Between CBF-beta and RUNX1 for the Treatment of Acute Myeloid Leukemia: ME-1 cellular proliferation, SAR for Probe
# Settings: ME-1 cell proliferation, ATP luminescence, 48 h; series mostly up to 56.1 µM
# Source text: NIH Chemical Genomics Center [NCGC] NIH Molecular Libraries Probe Production centers Network [MLPCN] MLPCN Grant: X01MH083259-01 Assay Submitter (PI): Paul Liu NCGC Assay Overview: Core Binding Factor (CBF) abnormalities are associated with 20-25% of all acute myeloid leukemias (AML), of which 5-10% are further sub classified as acute myelomonocytic leukemia with eosinophilia, also known as M4Eo in the FAB classification scheme. This subtype of leukemia is usually associated with chromosome 16 inversion (p13:q22). Chromosome 16 inversion results in formation of the fusion oncogene CBFB-MYH11, which encodes the fusion protein CBF-beta-SMMHC. […] It has been hypothesized that the interference of CBF-beta and RUNX1 binding could have therapeutic implications for patients with CBF mediated leukemias. We developed a CBF-beta and RUNX1 binding assay in AlphaScreenTM format and optimized it for high throughput screening to search for inhibitors. […]
# NCGC Assay protocol: 2uL/well media was dispensed per well into 1536-well white solid-bottom plates using Multidrop Combi dispenser. […] The plates were incubated at 37 °C with 5% CO2 and 95% humidity for 48 hours, and then ATP content was measured following the addition of 4uL/well of ATPlite reagent and a 20 min incubation on a ViewLux plate reader.
row,SMILES,Potency
1,CCc1sc(N)nc1-c1ccc(OC)cc1,inactive
2,Nc1ccc(Cl)cc1C(=O)c1ccc[nH]1,109 µM (active)
